Only some compounds are listed: those with a hit (about 3.5% of all), similar ones and a draw of the others.
MITF inh = human MITF inhibition, primary screen. O75030. AlphaScreen MITF homodimerization, bead proximity signal. inhibition, % at 2.6 µM. 0.91% of 650,000 active; in the data active = inhibition above about 50%;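 also: 0% = vehicle wells with protein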
Target sequence (O75030 whole entry, looked up): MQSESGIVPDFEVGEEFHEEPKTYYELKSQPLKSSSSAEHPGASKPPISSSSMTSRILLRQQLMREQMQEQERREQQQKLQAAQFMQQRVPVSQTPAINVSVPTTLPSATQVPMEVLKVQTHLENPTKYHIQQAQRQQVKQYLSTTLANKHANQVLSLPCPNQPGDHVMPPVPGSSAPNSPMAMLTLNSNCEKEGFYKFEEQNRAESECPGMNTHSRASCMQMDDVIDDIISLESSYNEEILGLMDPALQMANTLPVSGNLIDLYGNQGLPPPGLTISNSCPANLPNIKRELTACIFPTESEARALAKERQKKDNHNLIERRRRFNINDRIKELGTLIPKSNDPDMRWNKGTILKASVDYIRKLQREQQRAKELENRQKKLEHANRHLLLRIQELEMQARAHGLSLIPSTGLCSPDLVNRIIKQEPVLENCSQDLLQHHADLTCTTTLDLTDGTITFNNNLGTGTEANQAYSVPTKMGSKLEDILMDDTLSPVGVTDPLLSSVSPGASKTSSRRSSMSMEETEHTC
TEAD-YAP block = TEAD-YAP interaction inhibition; HEK-TIYL cells, TEAD-Gal4/YAP UAS-luciferase luminescence; inhibition, % at 9.12 µM; 1.4% of 640,000 active; AID 1259422; in the data active = inhibition above about 32%;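 also: 0% = median of test compound wells and 100% = reference inhibitor wells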
GPR151 ag = human GPR151 activation. activation, % at 11.2 µM. 1% of 650,000 active. Q8TDV0. PathHunter beta-arrestin GPR151 cells, luminescence; in the data active = activation above about 4.9%;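 also: 0% = median of compound wells and 100% = cells with positive control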
FBW7 act = activators of human E3 ligase FBW7 | Q969H0 | AlphaScreen FBW7–phospho-cyclin E peptide binding, activator screen | normalized activity (activation), % at 26.1 µM | 0.13% of 650,000 active | AID 1259310; in the data active = normalized activity above about 1.9%;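 also: purified mutant Fbw7 with reduced substrate affinity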
Starred values were filed as active, the others as inactive.

SMILES	MITF inh	TEAD-YAP block	GPR151 ag	FBW7 act
O=S(=O)(NCc1ccncc1)c1cccc(Cl)c1Cl	17	35*	-1	0
O=C(N/N=C/c1cccc(O)c1)c1ccc(F)cc1	8	35*	-1	0
CC(=O)c1ccc(N=Nc2ccc(O)c(C=O)c2)cc1	-16	90*	-4	0
CCOc1ccccc1N(C)S(=O)(=O)c1ccc2[nH]cc(C(=O)NCc3cccnc3)c(=O)c2c1	15	63*	0	0
CCOc1cc(-c2nnc(SCC(=O)NCc3ccccc3)nc2-c2ccc(OC)c(OCC)c2)ccc1OC	13	52*	0	0
CC(C)NC(=O)CN(c1cccc(Cl)c1)S(=O)(=O)c1ccc(Cl)cc1	12	0	-2	0
CCC(C)(C)NCC(=O)Nc1ccc(OC(F)(F)F)cc1	3	-10	0	0
O=C1N/C(=N\N=C/c2ccc3c(c2)OCO3)S/C1=C/c1ccc(O)cc1	-5	49*	0	1
CCOc1ccc(C2NC(=O)NC(C)=C2C(=O)OCc2ccc3c(c2)OCO3)cc1 (configuration not stated)	15	56*	0	0
O=c1[nH]c(=O)n(-c2ccccc2F)c(O)c1/C=C1\C=CC=N1	13	57*	0	0
Cc1ccc(C(=O)NCCO)c(Cl)c1	0	-13	2	0
O=C(O)c1cc(-c2cccnc2)nc2ccc(Br)cc12	7	2	-1	1
CCOC(=O)C1CCCN(Cc2cc(Br)c(O)c(OC)c2)C1 (configuration not stated)	21	4	0	1
CS(=O)(=O)N(CC(=O)NC1CCCC1)c1ccc(F)c(Cl)c1	-1	7	0	0
CC(=O)c1ccc(OCC(=O)NCC2Cc3c(F)ccc(-c4ccncc4)c3O2)cc1 (configuration not stated)	0	33*	4	0
CCC/C=N/NC(=O)c1cccc(O)c1	9	34*	-2	0
CC(=O)NC(Nc1nnc(-c2ccc(C)cc2)s1)C(Cl)(Cl)Cl (configuration not stated)	8	49*	-1	0
Cn1ccc2cc(-c3nc(C(=O)Nc4ccccc4)cs3)ccc21	-8	-5	1	0
O=C(NC1CCS(=O)(=O)C1)c1ccc(Cl)cc1Cl (configuration not stated)	6	-12	-1	0
COc1ccc(CCNc2ncnc3scc(-c4ccccc4)c23)cc1OC	-9	50*	3	0
Cc1ccc(-c2nc(CSCC(=O)O)c(C)o2)cc1	-3	81*	-1	0
Oc1ccc(-c2cnn3c(NCc4cccs4)ccnc23)cc1	-29	82*	-1	0
COc1ccccc1C(=O)Nc1ccc(CC(=O)NCc2cccs2)cc1	8	27	0	0
Cc1ccn2c(-c3csc(Nc4ccc(Cl)cc4)n3)c(C)nc2c1	-7	55*	-1	0
Cc1cc(Cl)c(S(=O)(=O)N2CCSCC2)cc1OCC(=O)NC1CCCCC1	11	38*	-2	1
SMILES	MITF inh	TEAD-YAP block	GPR151 ag	FBW7 act
COc1ccc(/C=C/C(=O)NCCCN2CCC(N(C)C3CCCCC3C)CC2)cc1 (configuration not stated)	-1	1	1	0
Cc1c(C(=O)N(C)c2ccc(C(C)C)cc2)sc2ncn(CC(=O)N3CCCCC3C)c(=O)c12 (configuration not stated)	-14	7	-1	0
COc1ccc(CCNc2nc(-c3c(C)nn(C)c3C)nc3c2ncn3-c2ccsc2)cc1	5	-6	3	0
COC(=O)c1c(C)oc2c1cc(NS(=O)(=O)c1ccc(OC)cc1)c1ccccc12	2	51*	-1	0
Cc1ccc(-c2ccccc2)n1-c1ccc(O)c(C(=O)O)c1	78*	0	-1	0
COc1ccc(C(=O)NC(=S)NC(C)(C)C)cc1[N+](=O)[O-]	0	-2	0	0
CCn1c2ccccc2c2cc(/C=C(\C#N)c3nn(CCO)c(N)c3C#N)ccc21	0	49*	0	0
CC(=O)N(C1=C(N2CCCCC2)C(=O)c2ccccc2C1=O)c1ccccc1C	14	36*	-2	0
O=c1[nH]c(N2CCOCC2)nc2c1CCN(Cc1ccccc1)C2	7	6	0	2.7*
COc1ccc(N2C(=O)C3C(C2=O)N2CCCN2C3c2ccc(Cl)cc2)cc1 (configuration not stated)	4	-8	1	0
CCOC(=O)/C(C#N)=C\N1CCc2ccccc2C1	-6	-43	0	0
CCN(Cc1nc(-c2ccc(Cl)cc2)no1)C(=O)Nc1ccccc1OC	-6	-4	-1	1
COc1ccc2c(c1)O/C(=C\c1ccc(OS(C)(=O)=O)c(OC)c1)C2=O	-2	1	0	0
CCc1ccc(-c2nc(CSCC(=O)NCCN(C)C)c(C)o2)cc1	18	38*	-1	0
CC(=O)NC(C)CCc1ccc(-c2csc(N)n2)cc1 (configuration not stated)	5	36*	-2	0
COc1c(C)cc(C(=O)C2CCCN(S(=O)(=O)c3ccsc3)C2)cc1C (configuration not stated)	3	44*	1	0
COc1ccc(C2C(C#N)=C(N)Oc3n[nH]c(C(C)(C)C)c32)cc1OC (configuration not stated)	-2	-5	0	0
O=C(O)c1ccccc1NS(=O)(=O)c1cc(F)ccc1F	14	-5	0	0
COc1cc2nc(C)n(C(=S)S)c2cc1OC	14	56*	0	0
CCc1nnc2n1N=C(c1ccc(OC)c(OC)c1)CS2	-13	-28	0	0
O=C(NC1CCN(Cc2ccccc2)CC1)c1ccc(Cn2nnc3ccccc3c2=O)cc1	4	35*	-1	0
Oc1ccc(C2=Nn3c(nnc3-c3ccccc3Br)SC2)cc1O	25	52*	1	0
COc1ccc(C2C(C#N)=C(N)Oc3c2sc2ccccc32)c(OC)c1 (configuration not stated)	-3	64*	-1	0
CCc1ccc(NC(=O)N(CCC(C)C)C2CCN(C(=O)O)CC2)cc1	5	-8	2	0
COc1cc(Cl)cc(/C=N\NC(=O)c2ccc3c(c2)OCO3)c1O	10	74*	0	-3
COc1ccc(-n2nnnc2-c2cccc(OC)c2)cc1	10	58*	3	0
Cc1nn(C)c(C)c1-c1nc(NCCO)c2ncn(-c3ccsc3)c2n1	8	43*	0	0
CCCCCOC(=O)C1=C(C)NC(=O)NC1c1cc(OC)c(OC)c(OC)c1 (configuration not stated)	9	2	-1	0
Cc1nn(C)c(C)c1-c1cccc(C(=O)Nc2ccc(N3CCOCC3)cc2)n1	-7	45*	0	0
COc1ccc(SCCCC(=O)Nc2c3c(nn2C)CCC3)cc1	10	45*	0	0
